Assay results published in ChEMBL document CHEMBL1961873, “Compounds: GSK PKIS; Assays: Nanosyn kinase panel” (2012).
Where “and” joins values, the source holds several entries; their conditions need not be identical. Identical values can stand only once.

Key:
[1] = molecular target: T1, Muscle, skeletal receptor tyrosine-protein kinase (Homo sapiens) (UniProt O15146); conditions: at 1 µM;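 further: reported value is the mean percent inhibition of MuSK kinase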
T1 sequence (whole entry): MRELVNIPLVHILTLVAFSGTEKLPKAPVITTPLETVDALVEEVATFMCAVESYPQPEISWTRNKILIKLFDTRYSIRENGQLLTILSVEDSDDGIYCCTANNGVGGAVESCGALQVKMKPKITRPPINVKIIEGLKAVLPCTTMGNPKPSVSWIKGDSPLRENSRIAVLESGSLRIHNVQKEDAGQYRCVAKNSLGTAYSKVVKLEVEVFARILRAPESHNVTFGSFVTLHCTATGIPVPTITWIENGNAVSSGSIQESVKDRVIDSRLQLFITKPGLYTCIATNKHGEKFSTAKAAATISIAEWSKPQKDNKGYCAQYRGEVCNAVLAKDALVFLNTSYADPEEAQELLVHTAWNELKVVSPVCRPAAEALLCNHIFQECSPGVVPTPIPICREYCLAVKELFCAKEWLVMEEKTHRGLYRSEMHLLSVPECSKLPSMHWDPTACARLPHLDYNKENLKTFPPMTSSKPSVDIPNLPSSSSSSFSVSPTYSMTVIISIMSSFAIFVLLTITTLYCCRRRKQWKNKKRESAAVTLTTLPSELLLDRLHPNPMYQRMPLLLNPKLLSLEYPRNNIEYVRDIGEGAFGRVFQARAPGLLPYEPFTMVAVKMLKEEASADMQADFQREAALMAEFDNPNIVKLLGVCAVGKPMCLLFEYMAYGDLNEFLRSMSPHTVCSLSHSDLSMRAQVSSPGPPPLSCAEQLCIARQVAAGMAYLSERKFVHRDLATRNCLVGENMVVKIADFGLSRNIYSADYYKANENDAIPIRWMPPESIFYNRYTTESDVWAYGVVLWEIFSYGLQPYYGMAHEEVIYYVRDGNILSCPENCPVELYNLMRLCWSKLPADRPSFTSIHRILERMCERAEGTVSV

[2] = molecular target: Platelet-derived growth factor receptor alpha (Homo sapiens) (UniProt P16234); conditions: at 0.1 µM
[3] = molecular target: Platelet-derived growth factor receptor alpha (Homo sapiens) (UniProt P16234); conditions: at 1 µM
[4] = tested on: Platelet-derived growth factor receptor alpha (Homo sapiens), P16234 [D842V]; conditions: at 0.1 µM
[5] = tested on: Platelet-derived growth factor receptor alpha (Homo sapiens), P16234 [D842V]; conditions: at 1 µM
[6] = tested on: Platelet-derived growth factor receptor alpha (Homo sapiens), P16234 [T674I]; conditions: at 0.1 µM
[7] = tested on: Platelet-derived growth factor receptor alpha (Homo sapiens), P16234 [T674I]; conditions: at 1 µM
[8] = tested on: Platelet-derived growth factor receptor alpha (Homo sapiens), P16234 [V561D]; conditions: at 0.1 µM
[9] = tested on: Platelet-derived growth factor receptor alpha (Homo sapiens), P16234 [V561D]; conditions: at 1 µM
[10] = molecular target: Platelet-derived growth factor receptor beta (Homo sapiens) (UniProt P09619); conditions: at 0.1 µM;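 further: reported value is the mean percent inhibition of the kinase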
Chain of Platelet-derived growth factor receptor beta (Homo sapiens) (P09619 whole entry): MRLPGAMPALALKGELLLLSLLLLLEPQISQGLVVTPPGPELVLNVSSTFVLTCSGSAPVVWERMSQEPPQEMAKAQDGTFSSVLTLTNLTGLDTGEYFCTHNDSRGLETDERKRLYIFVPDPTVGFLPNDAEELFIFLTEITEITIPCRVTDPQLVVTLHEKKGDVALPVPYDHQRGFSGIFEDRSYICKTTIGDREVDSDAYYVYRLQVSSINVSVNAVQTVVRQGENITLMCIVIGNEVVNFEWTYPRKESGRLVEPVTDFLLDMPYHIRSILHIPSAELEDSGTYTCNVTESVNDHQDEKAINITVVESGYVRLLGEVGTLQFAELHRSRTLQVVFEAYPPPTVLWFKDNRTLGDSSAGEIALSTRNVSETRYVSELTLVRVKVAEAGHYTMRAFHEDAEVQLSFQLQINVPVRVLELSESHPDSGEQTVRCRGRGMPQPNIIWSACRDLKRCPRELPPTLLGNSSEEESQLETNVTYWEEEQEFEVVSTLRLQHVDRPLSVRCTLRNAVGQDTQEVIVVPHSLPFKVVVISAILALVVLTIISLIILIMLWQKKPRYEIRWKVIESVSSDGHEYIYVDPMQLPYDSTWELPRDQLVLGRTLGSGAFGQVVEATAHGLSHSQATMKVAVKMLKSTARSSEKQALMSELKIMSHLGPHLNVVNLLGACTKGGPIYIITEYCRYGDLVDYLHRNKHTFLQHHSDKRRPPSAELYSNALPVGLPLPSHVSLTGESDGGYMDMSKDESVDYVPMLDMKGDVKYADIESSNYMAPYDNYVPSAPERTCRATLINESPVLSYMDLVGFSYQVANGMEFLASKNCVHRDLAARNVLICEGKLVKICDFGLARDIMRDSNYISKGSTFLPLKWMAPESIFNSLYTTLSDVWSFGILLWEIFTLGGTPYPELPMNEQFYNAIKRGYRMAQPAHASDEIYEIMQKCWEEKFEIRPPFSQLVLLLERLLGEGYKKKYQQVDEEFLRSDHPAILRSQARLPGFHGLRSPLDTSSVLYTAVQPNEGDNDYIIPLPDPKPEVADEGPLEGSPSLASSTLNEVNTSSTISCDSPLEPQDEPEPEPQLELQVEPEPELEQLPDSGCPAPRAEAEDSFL

Chain of Platelet-derived growth factor receptor alpha (Homo sapiens) (P16234 whole entry): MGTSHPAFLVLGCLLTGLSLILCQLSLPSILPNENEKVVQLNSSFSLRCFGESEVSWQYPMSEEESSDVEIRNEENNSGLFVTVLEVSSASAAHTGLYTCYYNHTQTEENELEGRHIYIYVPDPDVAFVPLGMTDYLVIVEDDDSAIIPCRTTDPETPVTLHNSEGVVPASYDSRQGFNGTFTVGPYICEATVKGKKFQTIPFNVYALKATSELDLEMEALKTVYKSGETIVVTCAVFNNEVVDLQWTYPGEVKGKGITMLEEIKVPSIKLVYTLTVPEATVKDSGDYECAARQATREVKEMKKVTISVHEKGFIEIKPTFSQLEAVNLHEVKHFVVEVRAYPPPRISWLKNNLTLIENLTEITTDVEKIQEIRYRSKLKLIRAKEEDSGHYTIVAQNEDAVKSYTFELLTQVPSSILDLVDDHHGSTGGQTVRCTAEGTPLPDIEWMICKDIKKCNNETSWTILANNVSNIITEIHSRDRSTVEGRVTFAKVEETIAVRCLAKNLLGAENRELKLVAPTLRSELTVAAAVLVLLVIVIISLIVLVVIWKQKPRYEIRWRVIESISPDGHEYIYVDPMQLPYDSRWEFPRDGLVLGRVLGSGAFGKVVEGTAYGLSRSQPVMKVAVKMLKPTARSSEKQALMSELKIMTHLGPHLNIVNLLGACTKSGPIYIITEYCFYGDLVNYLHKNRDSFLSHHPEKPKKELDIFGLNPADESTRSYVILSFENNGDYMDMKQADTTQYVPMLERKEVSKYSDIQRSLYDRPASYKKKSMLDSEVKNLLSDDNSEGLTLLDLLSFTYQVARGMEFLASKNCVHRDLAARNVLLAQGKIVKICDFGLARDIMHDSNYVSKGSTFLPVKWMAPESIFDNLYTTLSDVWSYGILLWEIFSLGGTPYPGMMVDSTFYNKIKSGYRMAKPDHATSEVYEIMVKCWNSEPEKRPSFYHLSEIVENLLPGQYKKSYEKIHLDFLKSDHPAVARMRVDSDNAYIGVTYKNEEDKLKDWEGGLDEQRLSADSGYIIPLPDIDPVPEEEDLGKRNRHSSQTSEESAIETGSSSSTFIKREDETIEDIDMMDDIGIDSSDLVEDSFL
Chain of Platelet-derived growth factor receptor alpha (Homo sapiens), P16234 [D842V] (P16234 whole entry D842V): as the sequence (P16234 whole entry) above, with D842V counted along it
Chain of Platelet-derived growth factor receptor alpha (Homo sapiens), P16234 [V561D] (P16234 whole entry V561D): as the sequence (P16234 whole entry) above, with V561D counted along it
Chain of Platelet-derived growth factor receptor alpha (Homo sapiens), P16234 [T674I] (P16234 whole entry T674I): as the sequence (P16234 whole entry) above, with T674I counted along it

SMILES | inhibition [1] | inhibition [2] | inhibition [3] | inhibition [4] | inhibition [5] | inhibition [6] | inhibition [7] | inhibition [8] | inhibition [9] | inhibition [10]
CC(C)c1ccc(-c2cc(-c3c[nH]nc3-c3ccccn3)ccn2)cc1 | 6.85% | 10% | 19.8% | 5.82% | 34.2% | 4.22% | 3.25% | 5.56% | 20.6% | 3.19%
Cc1nnc(-c2cccc(-c3ccc(C(=O)NCC4CC4)cc3)c2)o1 | 6.37% | 13.9% | 15.2% | 2.78% | 5.47% | 6.98% | 11.6% | 4.66% | 3.3% | 5.4%
COc1cccc(Nc2nccc(-c3cnn4ncccc34)n2)c1 | 25.3% | 14.3% | 49.3% | 6.1% | 47.1% | 12.6% | 80.7% | 26.4% | 64.1% | 23.9%
CN1CCC(n2cnc(-c3ccc(F)cc3)c2-c2ccnc(NCCO)n2)CC1 | 3.41% | 13.6% | 14.4% | 5.63% | 8.15% | 7.46% | 9.01% | 7.95% | 3.97% | 8.62%
Fc1cccc(COc2ccc(Nc3ncncc3C#Cc3ccccc3)cc2Cl)c1 | 3.28% | 13% | 12.4% | 5.22% | 4.74% | 8.12% | 9.74% | 8.16% | 5.45% | 6.95%
CNC(=O)c1ncccc1Nc1nc(Nc2cc3c(cc2OC)CCCN3C(=O)CN(C)C)nc2[nH]ccc12 | 16.7% | 10.7% | 20.6% | 3.17% | 7.19% | 5.75% | 6.87% | 3.32% | 9.94% | 7.26%
CS(=O)(=O)CCNCc1ccc(-c2ccc3ncnc(Nc4ccc(OCc5cccc(C(F)(F)F)c5)cc4)c3c2)o1 | 9.15% | 9.67% | 15.9% | 0.59% | 1.85% | 5.53% | 12.3% | 4.16% | 14.6% | 7.32%
COc1ccc2ncn(-c3cc(O[C@H](C)c4ccccc4C(F)(F)F)c(C(N)=O)s3)c2c1 | 22.4% | 8.31% | 35.4% | 4.46% | 24.9% | 0.36% | 9.23% | 5.47% | 26.1% | 6.65%
CN(c1ccc(NC(=O)NCCN2CCOCC2)cc1)c1ccnc(Nc2ccc(CS(C)(=O)=O)cc2)n1 | 8.61% | 51.8% | 84.4% | 2.7% | 28.6% | 63.9% | 95% | 61.6% | 90.1% | 33.7%
NC(=O)c1ccc2c(-c3ccnc(NCCCO)n3)c(-c3ccc(F)cc3)nn2c1 | 2.08% | 5.5% | 16.9% | 4.25% | 8.75% | 6.06% | 6.59% | 4.18% | 14.3% | 4.83%
COC(=O)Nc1nc2cc(Oc3ccc(NC(=O)Nc4ccccc4)cc3)ccc2[nH]1 | 2.88% | 38.5% | 66.6% | 0.57% | 5.23% | 53% | 93.9% | 62.7% | 84.8% | 7.12%
O=C1Nc2ccccc2/C1=C1\CCc2cc(O)ccc21 | 32.1% | 23% | 63.2% | 7.24% | 34.7% | 45.7% | 97.7% | 32.4% | 64.8% | 11.3%
O=C(O[C@H]1CN[C@H](C#Cc2cc3ncnc(Nc4ccc5c(ccn5Cc5cc(F)ccc5F)c4)c3s2)C1)N1CCOCC1 | 4.92% | 6.05% | 12.3% | 2.95% | 3.49% | 5.88% | 6.54% | 7.32% | 5.97% | 2.48%
N#Cc1ccc2c(-c3ccnc(NC4CC4)n3)c(-c3ccc(F)cc3)nn2c1 | -0.28% | 2.76% | 11.6% | -0.1% | 6.91% | 6.42% | 6.15% | 1.97% | 8.16% | 2.34%
CCOc1ccc2c(-c3ccnc(Nc4cc(OC)cc(C(F)(F)F)c4)n3)cnn2n1 | 5.37% | 6.45% | 30% | 2.97% | 18.4% | 2.28% | 8.05% | 6.9% | 33.4% | 7.05%
N#Cc1cccc(Nc2ncc(-c3ccccc3)o2)c1 | 2.86% | 5.63% | 17% | 1.11% | 3.47% | 6.26% | 36.3% | 16.2% | 36.8% | 7.37%

SMILES | inhibition [1] | inhibition [2] | inhibition [3] | inhibition [4] | inhibition [5] | inhibition [6] | inhibition [7] | inhibition [8] | inhibition [9] | inhibition [10]
OCCCNc1nccc(-c2c(-c3ccc(F)cc3)nn3cc(C(F)(F)F)ccc23)n1 | 6.98% | 10.9% | 15.3% | 2.53% | 5.03% | 4.67% | 6.04% | 0.23% | 6.06% | 6.16%
NS(=O)(=O)c1ccc(N/N=C2\C(=O)Nc3ccc(C(=O)NCc4ccncc4)cc32)cc1 | 21.9% | 23.6% | 69.4% | 18.8% | 71.5% | 3.72% | 16.9% | 15.6% | 61.3% | 45.6%
CC1=C(C(=O)Nc2ccc3[nH]ncc3c2)C(c2ccc(F)cc2)N=C(c2ccc(C(F)(F)F)nc2)N1 (stereo not given) | 5.28% | 6.34% | 8.66% | 2.97% | 3.35% | 3.34% | 4.17% | 3.03% | 3.17% | 1.04%
CS(=O)(=O)Nc1ccc(-c2ccc3c(NC(=O)C4CC4)n[nH]c3c2)cc1 | 7.76% | 12.9% | 28.5% | 3.79% | 10.3% | 4.77% | 4.09% | 5.95% | 26.5% | 3.96%
CCn1c(-c2nonc2N)nc2cncc(C(=O)NCCNC)c21 | -0.23% | 5.61% | 14.2% | 4.53% | 7.01% | 3.41% | 11.4% | 3.13% | 5.82% | 16.2%
O=C(Nc1n[nH]c2nnc(-c3cccnc3)cc12)C1CC1 | -0.99% | -0.04% | 5.88% | 2.16% | 2.26% | 1.36% | 6.43% | 1.61% | 3.69% | 1.07%
COc1cc(N2CCN(C(C)C)CC2)ccc1Nc1nc(Nc2cccc(F)c2C(=O)O)c2cc[nH]c2n1 | 10.5% | 11.3% | 12.8% | 3.04% | 3.08% | 7.14% | 8.84% | 5.91% | 5.37% | 7.62%
CC1=C(C(=O)Nc2ccc3[nH]nc(C)c3c2)C(c2ccc(C(F)(F)F)cc2)CC(=O)N1 (stereo not given) | 23.7% | 7.08% | 19.3% | 2.09% | 6.76% | 2.02% | 1.41% | -0.51% | 8.12% | 8.62%
COc1cc2c(cc1Nc1nc(Nc3cccc(F)c3C(N)=O)c3cc[nH]c3n1)N(C(=O)CN1CCN(C(C)C)CC1)CC2 | 8.69% | -1.51% | 15.2% | -0.49% | 1.55% | 2.01% | 2.59% | -0.47% | 11.6% | 1.46%
Cn1c(-c2nonc2N)nc2cnccc21 | 5.28% | 2.63% | 7.48% | 2.81% | 4.99% | 4.72% | 6.95% | 1.45% | 3.93% | 1.55%
Nc1nonc1-c1nc2cnccc2n1C1CC1 | 8.16% and 1.56% | 15.3% and 5.54% | 18.8% and 15.6% | 4.39% and 4.32% | 16.4% and 18.7% | 6.49% and 5.23% | 20.2% and 20.4% | 4.47% and 2.61% | 14% and 12.1% | 10.2% and 2.99%
Cc1ccc(-c2cc3c(NC(=O)C4CC4)ncnc3o2)cc1 | 7.78% | 13.9% | 38.1% | 7.31% | 29.8% | 6.86% | 32.7% | 8.94% | 31.9% | 8.16%
COc1cc(N2CCN(C(C)C)CC2)ccc1Nc1nc(Nc2cccc3ncccc23)c2cc[nH]c2n1 | 9.48% | 2.96% | 15.3% | 0.2% | 5.09% | 2.09% | 2.26% | 3.08% | 14.8% | 1.3%
COC(=O)Nc1nc2ccc(Oc3ccc(NC(=O)Nc4cc(C(F)(F)F)ccc4F)cc3)cc2s1 | 85.6% | 70.3% | 83.5% | 5.8% | 22.8% | 41.6% | 92% | 74.8% | 93.7% | 20.2%
CNC(=O)c1sc(-n2cnc3cc(OC)c(OC)cc32)cc1OCc1ccccc1C(F)(F)F | 2.82% | 17.2% | 59.7% | 3.81% | 28% | 4.17% | 9.43% | 7.81% | 44.8% | 9.81%
